Test results reported in article PMC6792352, “Limited Chemical Structural Diversity Found to Modulate Thyroid Hormone Receptor in the Tox21 Chemical Library” (Environmental Health Perspectives, 2019).
Counter-ions that a name gives are not always drawn.

These molecules were tested on thyroid hormone receptor (endogenous TRα and TRβ). Details: read-out: Average AC50 (uM) GH3-TRE-Antag, antagonist mode, 1 nM T3, no GH3 cytotoxicity hit.
Design: species or system GH3-TRE-Luc (rat pituitary); GH3-TRE-Luc luciferase reporter, antagonist mode against 1 nM T3, loss of signal, qHTS

Compared with `CCCc1c(OCCCCc2nnn[nH]2)ccc(C(C)=O)c1O` [Tomelukast], `C#Cc1cccc(Nc2ncnc3cc(OCCOC)c(OCCOC)cc23)c1` [Erlotinib] is 2.2-fold lower in AC50: 49.2 µM for the first, 21.9 µM for the second.

Compared with `CCCCCCCCCCCCCCC[C@H](O)[C@@H](N)CO` [Safingol], `CCCCCCCCCCCCCCC(Br)C(=O)O` (centres unmarked) [2-Bromohexadecanoic acid] is 2-fold higher in AC50: 27.1 µM for the first, 53.6 µM for the second.

`CCCCCCCCCC=CCC1CC(=O)OC1=O` (centres unmarked) [(2-Dodecenyl)succinic anhydride] and `CC/C=C\C/C=C\C/C=C\CCCCCCCC(=O)OCC` [Ethyl linolenate] are within 1.5-fold of each other in AC50: 74.5 µM for the first, 65.3 µM for the second.

`O=C(O)c1cc(Cl)cc(Cl)c1O` [3,5-Dichlorosalicylic acid] and `Nc1cc(Cl)c(N)c(Cl)c1` [2,6-Dichloro-1,4-benzenediamine] are within 1.5-fold of each other in AC50: 68.6 µM for the first, 78 µM for the second.

Compared with `COC(=O)N(C(=O)N1CO[C@@]2(C(=O)OC)Cc3cc(Cl)ccc3C2=N1)c1ccc(OC(F)(F)F)cc1` [Indoxacarb], `CC(C)C(O)(c1ccc(OC(F)(F)F)cc1)c1cncnc1` (centres unmarked) [Flurprimidol] is 7.8-fold higher in AC50: 9.12 µM for the first, 70.7 µM for the second.

Compared with `COc1cc2c(cc1N)oc1ccccc12` [2-Methoxy-3-aminodibenzofuran], `O=C1c2ccccc2-c2n[nH]c3cccc1c23` [SP600125] is 7.3-fold lower in AC50: 84.6 µM for the first, 11.6 µM for the second.

`CC1=NC(C)OC1C` (centres unmarked) [2,4,5-Trimethyl-3-oxazoline] and `CO[C@H]1O[C@@H]2O[C@@]3(C)CC[C@H]4[C@H](C)CC[C@@H]([C@H]1C)[C@@]24OO3` [Artemether] cannot be ordered by AC50: > 90 µM for the first, > 50 µM for the second.

Going from `C=C1C[C@@H]2[C@H](CC[C@]3(C)C(=O)CC[C@@H]23)[C@@]2(C)C=CC(=O)C=C12` [Exemestane] to `CCN(CC)CCO[C@H]1CC[C@@]2(C)C(=CC[C@@H]3[C@@H]2CC[C@]2(C)C(=O)CC[C@@H]32)C1` [3beta-(2-Diethylaminoethoxy)androst-5-en-17-one hydrochloride], the AC50 falls from 34.6 µM to 22.5 µM (1.5-fold).

First: O=c1[nH]c(Cl)c(Cl)cc1Cl [3,5,6-Trichloro-2-pyridinol]
Second: O=S(=O)(c1cccc2cnccc12)N1CCCNCC1 [Fasudil hydrochloride]
The AC50 of the first is 2.6-fold higher: 76.8 µM for the first, 30.1 µM for the second.

`CCOC(=O)C(C)Oc1ccc(Oc2cnc3cc(Cl)ccc3n2)cc1` (centres unmarked) [Quizalofop-ethyl] and `CC(=O)Oc1ccc(C2(c3ccc(OC(C)=O)cc3)C(=O)Nc3ccccc32)cc1` [Oxyphenisatin acetate] cannot be ordered by AC50: 78.2 µM for the first, > 50 µM for the second.

`CCCCC[Si](OCC)(OCC)OCC` [Triethoxypentylsilane] and `CCCC(=O)OC[C@@H](OC(=O)CCC)[C@@H](OC(=O)CCC)[C@H](Cn1c2nc(=O)[nH]c(=O)c-2nc2cc(C)c(C)cc21)OC(=O)CCC` [Riboflavin tetrabutyrate] are within 1.5-fold of each other in AC50: 45.9 µM for the first, 42 µM for the second.

First: NCCN1CCNCC1 [1-(2-Aminoethyl)piperazine]
Second: S=P(N1CC1)(N1CC1)N1CC1 [Thiotepa]
The AC50 of the first is higher: > 90 µM for the first, 37.9 µM for the second.

Compared with `Cc1nc2ccccn2c(=O)c1CCN1CCC(C(=O)c2ccc(F)cc2)CC1` [Pirenperone], `O=C1c2ccccc2C(=O)N1CCc1noc(-c2ccc(CN3CCCCCC3)s2)n1` [PharmaGSID_48172] is 1.6-fold higher in AC50: 47 µM for the first, 75.2 µM for the second.

First: NCCNCCN [Diethylenetriamine]
Second: CCCC(=O)N1CCCN(c2nc(N)c3cc(OC)c(OC)cc3n2)CC1 [Bunazosin hydrochloride]
The AC50 of the first is 2.7-fold lower: 18 µM for the first, 47.9 µM for the second.

Going from `CC(C(=O)O)c1ccc(N2Cc3ccccc3C2=O)cc1` (centres unmarked) [Indoprofen] to `O=C(O)C1=NN(c2ccc(S(=O)(=O)O)cc2)C(=O)C1N=Nc1ccc(S(=O)(=O)O)cc1` (centres unmarked) [FD&C Yellow 5], the AC50 falls from 7.85 µM to 6.01e-06 µM.

`COc1ccc2[nH]c([S+]([O-])Cc3ncc(C)c(OC)c3C)nc2c1` (centres unmarked) [Omeprazole] and `c1cnc2cc3c(cc2n1)[C@@H]1CNC[C@H]3C1` [Varenicline dihydrochloride] cannot be ordered by AC50: > 50 µM for the first, 63.5 µM for the second.

`c1ccc(C2(c3ccccc3)CC2C2=NCCN2)cc1` (centres unmarked) [Cifenline succinate] and `CN(C)c1ccc(O)c2c1C[C@H]1C[C@H]3[C@H](N(C)C)C(O)=C(C(N)=O)C(=O)[C@@]3(O)C(O)=C1C2=O` [Minocycline hydrochloride] are within 1.5-fold of each other in AC50: 35.8 µM for the first, 44.9 µM for the second.

For `C[C@]12C[C@H](O)[C@H]3[C@@H](CCC4=CC(=O)CC[C@@]43C)[C@@H]1CC[C@@H]2C(=O)CO` [Corticosterone], the AC50 was > 50 µM.
